Bioassay records: PubChem, National Center for Advancing Translational Sciences (NCATS)
Hits are enriched below; roughly 4.7% of the tested compounds scored in any of these assays.
TRHR enhancer: qHTS for Small Molecule Agonists and Allosteric Enhancers of Human TRH Receptor: Primary Screen for Enhancers | enhancement, % at 2 µM | TRHR cells, fluo-8 calcium fluorescence, EC20 TRH enhancement | Thyrotropin-releasing hormone receptor (Homo sapiens), P34981 | 360,000 tested, 0.66% active | AID 493056, 2011; in the data active = enhancement above about 30%; note: 0% is about no effect
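TRHR-expressing cells loaded with fluo-8 calcium dye were read kinetically (ex 480/em 530) during compound addition, then stimulated with an EC20 of TRH (10 nM final). Enhancement of the Gq-mediated intracellular calcium response was scored.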
D1 PAM: Potentiators of Human D1 Dopamine Receptor: qHTS | D(1A) dopamine receptor (Homo sapiens), P21728 | HEK293 TREx D1 cells, calcium flux, dopamine EC20 potentiation | potentiation, % at 10 µM | 360,000 tested, 0.036% active | AID 504651, 2011; in the data active = potentiation above about 30%; note: 0% is about no effect
Target sequence (P21728 whole entry, looked up): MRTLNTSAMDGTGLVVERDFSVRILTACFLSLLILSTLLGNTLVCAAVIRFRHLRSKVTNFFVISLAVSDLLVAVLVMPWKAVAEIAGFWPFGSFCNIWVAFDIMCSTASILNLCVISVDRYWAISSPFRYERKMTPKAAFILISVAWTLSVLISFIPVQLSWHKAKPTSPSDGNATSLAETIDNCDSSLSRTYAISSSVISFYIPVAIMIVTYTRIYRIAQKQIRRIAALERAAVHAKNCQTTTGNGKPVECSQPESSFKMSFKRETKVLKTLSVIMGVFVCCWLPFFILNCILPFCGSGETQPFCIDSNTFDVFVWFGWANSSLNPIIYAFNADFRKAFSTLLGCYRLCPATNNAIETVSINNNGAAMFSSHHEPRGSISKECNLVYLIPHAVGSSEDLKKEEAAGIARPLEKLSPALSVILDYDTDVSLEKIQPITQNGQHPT
D1 agonist: Allosteric Agonists of the Human D1 Dopamine Receptor: qHTS. 360,000 tested, 1% active. D(1A) dopamine receptor (Homo sapiens), P21728. activation, % at 2 µM. HEK293 T-REx D1 cells, calcium flux, agonist mode; note: 0% is about no effect
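Agonism was scored from calcium flux recorded over 180 s (1 read/s) after pintool compound addition, following a 10-cycle baseline. Cells were inducible force-coupled HEK293 TREx D1, plated overnight at 30 C and loaded with no-wash calcium dye.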
TRHR ag: qHTS for Small Molecule Agonists and Allosteric Enhancers of Human TRH Receptor: Primary Screen for Agonists. AID 493084, 2011. 360,000 tested, 0.18% active. Thyrotropin-releasing hormone receptor (Homo sapiens), P34981. activation, % at 2 µM. TRHR cells, calcium flux fluo-8, FDSS agonist mode; note: 0% is about no effect
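TRHR-expressing cells, plated overnight in medium with 10% serum, were loaded with fluo-8 calcium dye at room temperature. After a 10 s baseline, library compound was pin-added and calcium release was recorded kinetically (ex 480/em 530) as agonist response.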
D1 antag: Antagonist of Human D 1 Dopamine Receptor: qHTS; 360,000 tested, 3.2% active; D(1A) dopamine receptor (Homo sapiens), P21728; activity change, negative = inhibition, % at 10 µM; AID 504652, 2011; HEK293 TREx D1 cells, calcium flux, dopamine EC80; active compounds read low; in the data active = activity change below about -30%; note: % is set by controls: 0 for no effect and ±100 for the full control effect
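Tetracycline-induced HEK293 T-REx cells with force-coupled D1 receptor were loaded with a no-wash calcium dye. Compound was added after a 10 s baseline and read kinetically for 180 s; EC80 dopamine was then added and calcium flux followed another 180 s.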
* hit, by the source's call; ! = not confirmed by another sample. Cut-off read from the data, not from the text of the source, unless noted: active = activation above about 30%; inactive = the rest.

SMILES	TRHR enhancer	D1 PAM	D1 agonist	TRHR ag	D1 antag
O=c1c2cc(NC(=S)NC3CC3)ccc2nc2n1CCCCC2	-5.4	-3.5	4.1	0.4	-38.0*
COC(=O)N/N=C\c1c(C)[nH]n(-c2ccccc2)c1=O	1.6	-8.3	0.8	-0.1	-3.1
O=C(NC(=O)c1ccccc1O)c1ccc(C(F)(F)F)cc1	1.3	-5.4	37.3*	1.4	-26.9
OCCCCNCc1ccc(OCc2ccccc2)cc1	2.5	-2.4	16.2	-0.3	5.0
Cc1cccc(NC(=O)c2ccc(C(=O)c3ccccc3)cc2)n1	-9.3	0.2	4.2	-0.3	-34.6*
CSc1nsc(/C=C/Nc2ccc(Cl)cc2)c1C#N	-2.5	-5.5	5.6	1.0	-5.8
Cc1cc(C)n2nc(C(=O)OCC(=O)NCc3ccc(Cl)cc3)nc2n1	3.0	-5.7	-0.6	-0.2	-32.8*
CCOC(=O)C1CCCN(S(=O)(=O)c2csc(C(N)=O)c2)C1 (configuration not stated)	-0.5	3.4	2.9	0.2	-1.3
CSc1nc(-c2ccco2)nn1C(=O)c1ccccc1	18.3	-3.1	4.1	-0.3	13.0
COc1ccc(C(CCNCc2ccc(N(C)C)cc2)c2ccccc2OC)cc1 (configuration not stated)	1.9	-9.6	5.6	0.4	11.4
Cn1c(=O)oc2cc(S(=O)(=O)Nc3ccc(O)cc3)ccc21	-2.3	-1.1	8.0	0.4	-31.3*!
CC(=C/c1ccccc1)/C=N/n1c(C)n[nH]c1=S	32.3*	-4.8	1.9	0.5	-22.1
CC(=O)Nc1nonc1-c1nnc(SCc2ccc(Cl)cc2)n1C	-0.9	-0.6	-0.9	-2.0	0.8
COc1ccc(C2CC(c3ccccc3)=NN2C(=O)COC(=O)c2cccnc2)cc1 (configuration not stated)	37.4*	-4.6	3.9	-0.5	-6.4
CCOC(=O)c1c(C)[nH]c(C(=O)COC(=O)COc2ccccc2C)c1C	-8.2	-8.8	5.3	0.3	-19.9
COc1cc(/C=N\NC(=O)c2ccc(-c3ccccc3)cc2)cc(OC)c1O	-2.7	-2.6	-0.1	-0.5	-31.5*
Cc1ccc[n+](CC(=O)Nc2c(Cl)cc(Cl)cc2Cl)c1	0.3	-3.2	0.7	-0.6	19.5
NCC(O)(c1ccc(Cl)cc1)c1ccc(Cl)cc1	23.5	-8.9	50.5*	18.1	-4.0
COc1ccc2c(CNC3CCC(C)CC3)c(C(=O)O)n(Cc3ccccc3)c2c1 (configuration not stated)	2.5	-2.9	0.0	0.2	15.3
COC(=O)CC(=O)Cc1nc(N)nc(Nc2ccc(C)c(C)c2)n1	-6.0	-9.1	0.5	-1.9	-50.4*
Cc1ccc(S(=O)(=O)NCCC(=O)N2CCCCCC2)cc1	15.0	-13.8	3.9	-0.3	-36.0*
Cn1nc(C(F)(F)F)c(CNC(=O)C(C)(C)CCl)c1N1CCOCC1	9.0	3.0	-0.1	-0.5	0.0
Cc1ccccc1-c1noc(C(C)NC(=O)c2ccco2)n1 (configuration not stated)	2.6	0.2	2.7	-0.1	-39.9*!
COc1cc(OC)cc(C(=O)NCCc2csc(-c3ccc(C(F)(F)F)cc3)n2)c1	-2.1	-2.6	7.7	0.2	2.7
COc1ccc(Cn2c(CCC(=O)Nc3cc(OC)c(OC)c(OC)c3)nc3cccnc32)cc1	2.2	-2.5	4.0	-2.3	-47.2*
SMILES	TRHR enhancer	D1 PAM	D1 agonist	TRHR ag	D1 antag
CN(C)S(=O)(=O)c1cccc(NC(=O)COC(=O)CCC(=O)c2cccs2)c1	4.0	-1.4	4.9	0.4	-34.4*
O=C(NCCCN1CCOCC1)c1cccc(S(=O)(=O)N2CCN(c3ccccc3)CC2)c1	8.5	0.7	1.9	-0.1	-1.3
CCNC(=O)COc1ccc(Br)cc1Cl	-2.5	-3.1	-0.4	0.1	-13.0
CCC(C)(C)c1ccc(OCCCC[n+]2cccc(C)c2)c(C(C)(C)CC)c1	0.7	-7.2	169.1*	0.7	-14.8
CCCCNC(=O)COC(=O)c1cc(F)c(F)cc1Cl	0.8	1.9	0.4	0.1	-20.9
COC1=C(Nc2ccc(O)cc2)C(=O)c2ccccc2C1=O	-1.6	-2.5	5.3	-0.4	-5.9
CC(C)CN(CC(C)C)C(=O)C1CCCN(S(=O)(=O)c2ccc3c(c2)oc(=O)n3C)C1 (configuration not stated)	5.1	-1.0	0.6	-0.9	-30.9*
Cc1ccc(Cn2c(=N)n(CC(O)COc3ccccc3)c3ccccc32)cc1 (configuration not stated)	5.5	-7.8	41.9*	1.3	-16.7
CCN(Cc1cc2ccccc2[nH]c1=O)S(=O)(=O)c1ccc(OC)cc1	-7.1	-7.3	5.9	-0.6	-39.3*
CCOc1ccc(N2CC(C(=O)Nc3ccccc3N3CCOCC3)CC2=O)cc1 (configuration not stated)	-0.4	-0.8	5.1	-0.8	-30.4*
C#CCOCCOCCOCCNc1nc(N2CCN(C(=O)[C@H](Cc3cc4ccccc4[nH]3)n3cc([C@@H](N)C(C)CC)nn3)CC2)nc(N2CCN(C(=O)[C@H](CCCCN)n3cc([C@@H](N)CO)nn3)CC2)n1 (some centres not stated)	-2.8	-3.8	-0.2	0.7	-34.6*
CC(C(=O)Oc1ccc2c(c1)OCO2)N1C(=O)c2ccccc2C1=O (configuration not stated)	-7.1	-8.4	8.9	0.5	-40.1*
CCCN1CCc2c(sc(NC(=S)NC(=O)c3ccccc3)c2C#N)C1	3.9	2.2	45.0*	22.4	14.2
CC(C)c1ccc(NC(c2nnc(-c3ccccc3)o2)c2ccc(F)cc2Cl)cc1 (configuration not stated)	-3.2	-5.1	0.6	-0.2	0.4
CCOC(=O)C1=C(O)c2ccccc2C(=O)/C1=C\c1ccc(C)cc1	-1.4	1.1	33.6*	9.4	-13.5
CC(=O)N1CCc2cc(S(=O)(=O)N3CCN(c4ccc(C)cc4)C(C)C3)ccc21 (configuration not stated)	1.0	-0.9	3.0	-0.7	-0.7
Cc1ccc(S(=O)(=O)c2nnn3c2nc(N2CCN(c4ccccc4F)CC2)c2ccccc23)cc1C	4.2	-1.3	0.1	0.3	-4.4
Cc1ccc(OCC(O)CNC(C)c2ccccc2)cc1C (configuration not stated)	-0.9	1.7	31.9*	1.5	-0.5
COC(=O)C1CCN(CC(=O)Nc2ccccc2Sc2ccccc2)CC1	35.2*	8.4	7.9	1.0	2.3
C=CCOc1ccc(CN(C)c2ccc(S(=O)(=O)N3CCN(C)CC3)cc2[N+](=O)[O-])cc1	-2.8	-18.4	13.9	2.4	-36.4*
CCOC(=O)c1c(NC(=O)c2ccc(Br)cc2)sc2c1CCCC2	0.1	-5.5	0.2	0.5	9.5
COc1ccc(N2CCN(C(=O)c3cnn(-c4ccc(OC)cc4)c3C3CCN(C(=O)OC(C)(C)C)CC3)CC2)cc1	3.6	-6.3	-0.2	-1.0	-30.6*
CCCCSCCCNC(=O)c1cn(CC)c2ccc(S(=O)(=O)N(C)C3CCCCC3)cc2c1=O	-2.7	5.8	11.8	2.4	10.4
CC(C)CCn1c(SCc2cccc(F)c2)nc2ccsc2c1=O	6.5	2.8	11.6	1.4	14.0
Cn1c(=O)c2sccc2n2c(CCC(=O)Nc3ccc(F)cc3)nnc12	2.1	0.1	-1.3	-0.2	-2.0
O=Cc1cn(-c2ccccc2)nc1-c1ccc(F)cc1	2.0	-3.8	1.4	-0.8	-12.4
O=C(NCc1ccccc1Cl)c1ccc(NC(=O)N2CCCCc3ccccc32)cc1	6.2	0.8	3.3	-0.5	-1.9
